The source of these data is PubChem BioAssay.

Assay [1] is described as follows: Wnt pathway potentiators raising nuclear beta-catenin – imaging, WNT3A-conditioned medium, mouse C2C12, NPC library, primary screen (AID 1117326; in the data active means nuclear beta-catenin stimulation mostly above about 4.2%, no sharp cut-off; inactive means mostly below about 10%; further: reference of the scale not given here). Conditions: stronger effect = higher value.
Assay [2] can be described thus: stimulators of insulin release from INS-1E, primary screen, cell-based, 5 mM glucose, NPC library (AID 1117329;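 active means compound raises insulin release from rat beta cells at 5 mM glucose, no numeric limit stated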; further: reference of the scale not given here). As to conditions: rat INS-1E insulin secretion, at 10 µM, stronger effect = higher value.
The nature of assay [3]: growth inhibition of GSK3B-pretreated HCT116 cells – cell-based, CellTiter-Glo, 0.2 to 20 µM (AID 1117336;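 active means compounds lowering colon cancer cell viability after pretreatment blocking the GSK3B kinase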). As to conditions: HCT116 viability after GSK3B inhibitor, at 20 µM, stronger effect = higher value. On the technique in general: In ATP-based viability assays light output follows the ATP content of the culture.
A short description of assay [4]: inhibition of endothelial tube formation, primary screen, imaging, VEGF stimulated, CD31 staining, tube area, NPC library (AID 1117340). As to conditions: VEGF-stimulated ADSC/ECFC co-culture, at 10 µM, stronger effect = higher value.
The nature of assay [5]: GLP1 release stimulators, primary, NCI-H716, NPC library (AID 1117341;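 active means compound raises GLP1 secretion from the human gut endocrine cells, with no numeric limit stated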; further: reference of the scale not given here). Conditions: NCI-H716 cells, at 10 µM, stronger effect = higher value.
Assay [6] in a line: HCT116 colon cancer cell growth inhibition, primary screen, CellTiter-Glo luminescence, NPC library (AID 1117342;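 active means compounds that lower survival of HCT116 colon cancer cells in the luminescence readout, no numeric limit stated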). As to conditions: at 20 µM (top of the series).
A short description of assay [7]: reduced SW480 viability measured with CellTiter-Glo, NPC library, primary (AID 1117343;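 active means compounds that lower viability of the colon cancer cells in the luminescence readout, with no numeric limit stated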). As to conditions: CellTiter-Glo luminescence; at 20 µM (top of the series) unless noted.
Assay [8] can be described thus: NPC library primary testing for decreased DLD-1 cell viability via CellTiter-Glo (AID 1117346;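 active means compounds that lower survival of DLD-1 colon cancer cells in the luminescence readout, no cutoff given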). As to conditions: DLD-1 viability, CellTiter-Glo luminescence; at 20 µM (top of the series).
In assay [9] the target is NAD(+) hydrolase SARM1 (Homo sapiens) (UniProt Q6SZW1). The assay can be described thus: blocking NAD cleavage by SARM1 SAM-TIR – cell lysate, NAD-Glo luminescence (AID 1508614;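 active means compound whose remaining NAD level is above about 45 nM, limit read from the data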). Conditions: SAM-TIR HEK293T lysate NADase, at 1 µM, stronger effect = higher value.
NAD(+) hydrolase SARM1 (Homo sapiens), sequence (Q6SZW1 whole entry, looked up): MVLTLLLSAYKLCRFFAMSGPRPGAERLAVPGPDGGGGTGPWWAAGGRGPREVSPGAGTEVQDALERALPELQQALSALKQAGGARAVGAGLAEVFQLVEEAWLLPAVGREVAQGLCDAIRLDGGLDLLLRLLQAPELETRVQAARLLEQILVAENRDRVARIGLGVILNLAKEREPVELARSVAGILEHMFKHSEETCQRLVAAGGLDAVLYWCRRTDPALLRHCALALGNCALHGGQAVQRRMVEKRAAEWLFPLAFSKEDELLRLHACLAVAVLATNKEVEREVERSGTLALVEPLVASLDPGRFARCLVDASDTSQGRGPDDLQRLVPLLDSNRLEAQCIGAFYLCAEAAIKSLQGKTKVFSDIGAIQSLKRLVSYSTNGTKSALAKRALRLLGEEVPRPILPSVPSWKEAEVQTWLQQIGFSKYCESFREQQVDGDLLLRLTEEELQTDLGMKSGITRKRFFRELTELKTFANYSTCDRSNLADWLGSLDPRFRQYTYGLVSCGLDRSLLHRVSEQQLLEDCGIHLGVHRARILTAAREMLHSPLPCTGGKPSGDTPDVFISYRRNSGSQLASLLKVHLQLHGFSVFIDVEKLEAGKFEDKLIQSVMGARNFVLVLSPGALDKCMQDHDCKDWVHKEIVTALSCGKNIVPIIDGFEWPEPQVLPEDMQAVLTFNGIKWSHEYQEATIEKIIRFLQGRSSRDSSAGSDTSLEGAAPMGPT
A short description of assay [10]: MELAS cybrid and Rieske KO viability enhancers – cell-based, MELAS cybrids, Rieske KO mouse fibroblasts, CellTiter-Glo, primary screen (AID 1508586;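 active means mean z-score across replicates of 1.96 or higher in either the MELAS or the Rieske mutant cell line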;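 further: z relative to plate mean and SD of compound and empty wells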). As to conditions: low glucose.
Setting [11] is: MELAS cybrid survival, CellTiter-Glo 48 h, stronger effect = higher value.
The mark [12] stands for this setting: Rieske KO mouse fibroblast survival, CellTiter-Glo 72 h.

The structures appear in SMILES notation. Activity calls are given as the source filed them.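 How the source made its calls, unless noted: active means compound that reduces growth-factor-driven endothelial tube area in a mixed cell culture, no cutoff stated; inactive means the rest.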

In the case of `O=C(CCCl)NCCc1ccccc1`, the nuclear beta-catenin stimulation in assay [1] (at 10 µM) was -0.5% (inactive); in assay [1] (stimulation, at 2 µM), 0.2%. The insulin secretion stimulation in assay [2] is 1.5% (inactive). In addition, in assay [3], the viability decrease is -9.9% (inactive). In [4], the tube area decrease was -1.9% (inactive). In assay [5], the GLP1 secretion stimulation was -1.9% (inactive). Moreover, the inhibition of viability in [6] is -2.8% (inactive). For the same compound, the viability decrease (inhibition) in assay [7] is -1.5% (inactive); in assay [8] it was -7.5% (active). Moreover, the remaining NAD in [9] was 10 nM (inactive).

As for `C[C@]1(Cn2ccnn2)[C@H](C(=O)O)N2C(=O)C[C@H]2S1(=O)=O`, the nuclear beta-catenin stimulation in assay [1] (at 10 µM) is -1.1% (inactive); in [1] (stimulation, at 2 µM), 0.1%. Also, the insulin secretion stimulation in assay [2] is 10.1% (inactive). The viability decrease in [3] is -2.3% (inactive). Also, the tube area decrease in [4] was -6% (inactive). Also, the GLP1 secretion stimulation in [5] is 1.9% (inactive). The inhibition of viability in assay [6] was 3.3% (inactive). For the same compound, the values for the viability decrease (inhibition) in assay [7] and in assay [8] were 17.8% (inactive) and -1.5% (inactive), respectively. Moreover, the values for the z-score in assay [10] (setting [11]) and in assay [10] (setting [12]) were -0.126 (inactive) and -0.0503, respectively. Moreover, the remaining NAD in assay [9] was 10 nM (inactive).

For the compound `CC(CN(C)C)C(C)(O)Cc1ccc(Cl)cc1` (stereo not given), the nuclear beta-catenin stimulation was -2% (inactive) in assay [1] (at 10 µM) and -0.8% in [1] (stimulation, at 2 µM). For the same compound, the insulin secretion stimulation in assay [2] is 7.5% (inactive). Besides, the viability decrease in [3] is -15% (inactive). Further, in assay [4], the tube area decrease was 7.9% (inactive). Further, in assay [5], the GLP1 secretion stimulation is -2% (inactive). For the same compound, the inhibition of viability in assay [6] is 17.4% (inactive). Moreover, the figures for the viability decrease (inhibition) in [7] and in [8] were -0.8% (inactive) and -9.1% (inactive), respectively. Also, the values for the z-score in assay [10] (setting [11]) and in assay [10] (setting [12]) were 0.453 (inactive) and -0.0123, respectively.

As to `CCOCCn1c(N2CCCN(C)CC2)nc2ccccc21`, the nuclear beta-catenin stimulation in assay [1] (at 10 µM) is -1.8% (inactive); in assay [1] (stimulation, at 2 µM) it was 1%. Besides, in assay [2], the insulin secretion stimulation was 4.3% (inactive). Also, the viability decrease in assay [3] was -10.6% (inactive). In addition, the tube area decrease in assay [4] is 3.4% (inactive). Moreover, the GLP1 secretion stimulation in assay [5] was -2.3% (inactive). In assay [6], the inhibition of viability was 8.5% (inactive). For the same compound, the viability decrease (inhibition) in [7] was 6% (inactive); in assay [8], -4.3% (inactive). Moreover, the z-score in [10] (setting [11]) is 0.35 (inactive); in [10] (setting [12]), -0.184.

As for `O=C1OC2(c3ccccc31)c1cc(I)c(O)c(I)c1Oc1c2cc(I)c(O)c1I`, the nuclear beta-catenin stimulation in assay [1] (at 10 µM) was 1.2% (inactive); in [1] (stimulation, at 2 µM), 1.9%. The insulin secretion stimulation in assay [2] is 1.6% (inactive). In addition, the viability decrease in assay [3] is -45.8% (inactive). Further, the tube area decrease in [4] was 12% (inactive). The GLP1 secretion stimulation in assay [5] was 24.3% (active). Also, the inhibition of viability in assay [6] was -2.6% (inactive). The results for the viability decrease (inhibition) in assay [7] and in [8] were 24.4% (inactive) and -14.4% (inactive), respectively. Besides, in [9], the remaining NAD was 10 nM (inactive).

With `Clc1cc(Cl)c(OCC#CI)cc1Cl`, the nuclear beta-catenin stimulation in assay [1] (at 10 µM) is 62.3% (active); in assay [1] (stimulation, at 2 µM) it was 21.7%. Moreover, in assay [2], the insulin secretion stimulation was 9.6% (inactive). Further, the viability decrease in assay [3] was 93.8% (active). Besides, in [4], the tube area decrease was 106% (active). Besides, the GLP1 secretion stimulation in assay [5] was -0.7% (inactive). Further, the inhibition of viability in assay [6] is 92% (active). For the same compound, the figures for the viability decrease (inhibition) in assay [7] and in [8] were 100% (active) and 98.1% (active), respectively. The results for the z-score in assay [10] (setting [11]) and in [10] (setting [12]) were -0.965 and 8.41, respectively.
